Screening data deposited in PubChem BioAssay by National Center for Advancing Translational Sciences (NCATS).
Rows were chosen to be rich in hits. Some 19% of all compounds tested hit in one or more screens of this group.
KB-3-1 tox: KB-3-1 parental cell cytotoxicity; KB-3-1 viability, CellTiter-Glo ATP luminescence, 72 h; Potency, µM (highest dose often 46.1 µM), hits mostly cytotoxic; 400,000 tested, 1.4% active; note: nearly all actives have a fitted effect of over 60% in size
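Cytotoxicity measured as CellTiter-Glo luminescence after 72 h at 37 C. Compound titrations were pinned onto drug-naive KB-3-1 parental adenocarcinoma cells grown in DMEM with 10% FBS, and normalized data fitted to concentration-response curves.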
DT40 TDP1 CPT: growth inhibition of DT40 Tdp1-/-;hTDP1 cells with camptothecin (screen for TDP1 inhibitors) | chicken DT40 Tdp1-/-;hTDP1 cells + 20 nM CPT, ATP luminescence, 48 h | Potency, µM (doses to about 46.2 µM), most hits filed as inhibitors | 420,000 tested, 12% active | AID 686979; note: nearly all actives have a fitted effect of over 55% in size
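Chicken DT40 Tdp1-/- cells stably complemented with human TDP1 were seeded at 400 cells/well in medium containing 20 nM camptothecin, exposed to pin-transferred compounds, and grown at 37 °C for at least 48 hr. Viability was read as ATP luminescence.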
HT1080 IDH1KD tx: kills HT-1080 cells with IDH1 knockdown; HT-1080 IDH1 knockdown viability, ATP luminescence, 48 h; Potency, µM (series often up to 46.1 µM), most hits filed as cytotoxic; 360,000 tested, 2% active; AID 686971
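Using the IDH1-knockdown HT-1080 line run in the same batch and compound series as the NT line, viability after 48 h at 37 °C was determined by CellTiter-Glo luminescence and expressed as % activity.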
TDP1 cell noCPT: qHTS for Inhibitors of human tyrosyl-DNA phosphodiesterase 1 (TDP1): qHTS in cells in absence of CPT; DT40 Tdp1-/- hTDP1 cells, no CPT, ATP luminescence, 48 h; Potency, µM (highest dose often 46.2 µM), usual class: inhibitors; 420,000 tested, 15% active; note: nearly all actives have a fitted effect of over 55% in size
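No-CPT arm: Tdp1-/-;hTDP1 DT40 cells (400/well) plus compounds, incubated ≥48 hr at 37 °C. Readout CellTiter-Glo luminescence.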
KB-V1 MDR tox: KB-V1 MDR subline cytotoxicity. KB-V1 MDR cells viability, CellTiter-Glo, 72 h. Potency, µM (top dose mostly 46.1 µM), hits mostly cytotoxic. 400,000 tested, 3.4% active. AID 1347076; note: nearly all actives have a fitted effect of over 60% in size
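Cytotoxicity via CellTiter-Glo luminescence after 72 h compound exposure at 37 degrees C. Cells: drug-selected KB-V1 line, DMEM phenol-red free plus 10% FBS. Compounds tested at multiple concentrations; normalized data fitted to concentration-effect curves.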
HT1080NT lethal: kills 2HG-producing HT-1080-NT fibrosarcoma cells. HT-1080-NT fibrosarcoma viability, CellTiter-Glo ATP luminescence, 48 h. Potency, µM (series often up to 46.1 µM), most hits filed as cytotoxic. 360,000 tested, 1.6% active. AID 686970;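 note: NT is the 2HG producing partner of a matched IDH1 knockdown line; nearly all actives have a fitted effect of over 55% in size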
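Viability by CellTiter-Glo luminescence after 48 h compound exposure at 37C of HT-1080-NT cells (750/well, RPMI, 5% FBS). % activity scaled between DMSO wells and medium-only wells, then curve-fitted and categorized by curve class.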
Each line names hits and unclear results; the compound was inactive in the other large screens. Calls come from the whole dose curve; as a rule, active = well fitted curve in the direction sought with a large enough effect; inconclusive = small, poorly fitted or top-dose-only effect, or another doubt; inactive = no such curve, though single readings can be large; an effect the other way counts as inactive or inconclusive.

COc1cccc(O)c1O	DT40 TDP1 CPT 3.7µM, TDP1 cell noCPT 4.6µM (no result: KB-3-1 tox, HT1080 IDH1KD tx, KB-V1 MDR tox, HT1080NT lethal)
CCOc1ccc(-c2nn(-c3ccccc3)cc2C2NC(=O)NC(C)=C2C(=O)OC(C)C)cc1 (configuration not stated)	KB-3-1 tox inconclusive, DT40 TDP1 CPT inconclusive, TDP1 cell noCPT inconclusive (no result: HT1080 IDH1KD tx, HT1080NT lethal)
C[C@H](CO)N1C[C@H](C)[C@@H](CN(C)S(=O)(=O)c2ccc3ccccc3c2)OCc2cnnn2CCCC1=O	TDP1 cell noCPT inconclusive
CCOC(=O)c1ccc(-c2c(-c3ccc(OC)cc3)oc(=O)c3cc(OC)c(OC)cc23)cc1F	DT40 TDP1 CPT 20.6µM, TDP1 cell noCPT 10.3µM
Cc1ccccc1C1CCCN(C(=O)c2cc(COc3c(F)cccc3F)on2)C1 (configuration not stated)	DT40 TDP1 CPT 23µM, TDP1 cell noCPT 21µM
COc1ccc(-n2nnnc2C(C2CC2)N2CCN(C/C=C/c3ccccc3)CC2)cc1 (configuration not stated)	DT40 TDP1 CPT inconclusive, TDP1 cell noCPT inconclusive, KB-V1 MDR tox inconclusive
COc1ccc(-c2nc3cc(C)ccc3cc2CN(C(=O)c2ccco2)C2CC2)cc1OC	TDP1 cell noCPT inconclusive (no result: KB-3-1 tox, HT1080 IDH1KD tx, KB-V1 MDR tox, HT1080NT lethal)
COc1ccc(-c2nc3cc(C)ccc3cc2CN(C(=O)c2ccc(C)s2)C2CC2)cc1OC	TDP1 cell noCPT 20.6µM (no result: KB-3-1 tox, HT1080 IDH1KD tx, KB-V1 MDR tox, HT1080NT lethal)
CCOC(=O)Cn1nc(Cc2ccccc2)c2ccccc2c1=O	none
C/C(=N\NC(=O)C1(C)NC(C)(C)Cc2ccccc21)c1ccccc1 (configuration not stated)	none
Cc1c(C(=O)OCc2nnc(-c3ccccc3)o2)oc2ccccc12	none
C#CCNC(=O)C[C@@H]1C[C@@]2(C(=O)OCC)CCCC=C2N(Cc2ccc(Cl)cc2Cl)C1=O	DT40 TDP1 CPT inconclusive, TDP1 cell noCPT inconclusive, KB-V1 MDR tox inconclusive
CCCCCC(=O)Nc1ccc(N2CCN(CC)CC2)c(Cl)c1	DT40 TDP1 CPT 35µM, HT1080 IDH1KD tx inconclusive, TDP1 cell noCPT inconclusive, HT1080NT lethal inconclusive
C/C(=N\NC(=O)c1cccc(F)c1)c1cccc(NC(=O)c2ccc(F)cc2)c1	none
COc1ccc(-c2nc3cc(C)ccc3cc2CN(C(=O)c2cc(C)nn2C)C2CC2)cc1OC	DT40 TDP1 CPT inconclusive, TDP1 cell noCPT 20.6µM (no result: KB-3-1 tox, HT1080 IDH1KD tx, KB-V1 MDR tox, HT1080NT lethal)
C=CCC[C@@H](Cc1ccc(F)cc1)C(=O)OC[C@@H]1CCCN1C(=O)[C@@H](CC=C)CC(=O)N(CCO)Cc1ccccc1	DT40 TDP1 CPT 16.4µM, HT1080 IDH1KD tx inconclusive, TDP1 cell noCPT 18.4µM, KB-V1 MDR tox inconclusive, HT1080NT lethal inconclusive
NC(Cc1ccc(C(F)(F)F)cc1)c1csc(NC(=O)Nc2ccccc2Cc2ccccc2)n1 (configuration not stated)	KB-3-1 tox inconclusive, DT40 TDP1 CPT inconclusive, HT1080 IDH1KD tx 23µM, TDP1 cell noCPT 23µM, KB-V1 MDR tox inconclusive, HT1080NT lethal 8.2µM
CCCc1nc2c3ccccc3ccn2c1Cc1cccc(Cl)c1	DT40 TDP1 CPT inconclusive, HT1080 IDH1KD tx inconclusive, TDP1 cell noCPT inconclusive, HT1080NT lethal 26µM
C=CC[C@@H](Cc1ccc(F)cc1)C(=O)OC[C@@H]1CCCN1C(=O)[C@@H](CC=C)CC(=O)N[C@@H](CO)Cc1ccccc1	DT40 TDP1 CPT inconclusive, TDP1 cell noCPT 18.4µM
CN(CC(=O)Nc1c(Cl)cccc1Cl)C(=O)CNC(=O)c1ccc2ccccc2c1	TDP1 cell noCPT inconclusive, KB-V1 MDR tox inconclusive
COc1ccc(CC(=O)N2N=C(c3ccncc3)CC2(O)C(F)(F)F)cc1 (configuration not stated)	DT40 TDP1 CPT 5.17µM, HT1080 IDH1KD tx 9.2µM, TDP1 cell noCPT 4.61µM, KB-V1 MDR tox 5.17µM, HT1080NT lethal 14.6µM
COc1ccc(OC)c(C(=O)c2coc3ccc(O)c(CN(C)C)c23)c1	TDP1 cell noCPT inconclusive
COc1ccc(NC(=S)N2CCC(C(=O)c3ccc(C)cc3)CC2)c(OC)c1	DT40 TDP1 CPT 13µM, TDP1 cell noCPT 9.2µM
Cc1ccc(NC(=O)C2(C)CCN2CCc2ccccc2)cc1O (configuration not stated)	none
COC(=O)c1cccc(C23CC4(C2)[C@H](CN(C)[C@@H]4c2ccccc2)C3c2ccccc2)c1 (some centres not stated)	DT40 TDP1 CPT 21µM, TDP1 cell noCPT 23µM
CCOC(=O)c1c(CN2CCOCC2)n(-c2ccccc2)c2cc(Br)c(O)c(CN(C)C)c12	DT40 TDP1 CPT inconclusive, TDP1 cell noCPT inconclusive
COc1ccccc1NC(=S)N1CCC(c2nc3ccccc3o2)CC1	TDP1 cell noCPT inconclusive
CC(Oc1ccc2c(-c3ccccc3)cc(=O)oc2c1)C(=O)O (configuration not stated)	none
COc1ccc(NC(=O)CN(C)C(=O)/C=C/c2cn(-c3ccccc3)nc2-c2ccc(C)cc2)cc1	DT40 TDP1 CPT inconclusive, TDP1 cell noCPT 20.6µM
Cc1ccc(-n2c(SCc3nc(-c4ccccc4C)no3)nnc2-c2ccncc2)cc1C	DT40 TDP1 CPT 23µM, TDP1 cell noCPT 21µM (no result: HT1080 IDH1KD tx, HT1080NT lethal)
O=C(c1ccncc1)N1N=C(C2CCCCC2)CC1(O)C(F)(F)F (configuration not stated)	DT40 TDP1 CPT 2.91µM, TDP1 cell noCPT 4.61µM
CC(C)Cc1nc2oc3c(=O)[nH]cnc3c2c2c1CCCC2	KB-V1 MDR tox 18.4µM
COc1cccc(-c2sc3ccccc3c2-c2ccc(OCCN3CCCCC3)cc2)c1	KB-3-1 tox inconclusive, DT40 TDP1 CPT inconclusive, TDP1 cell noCPT 18.4µM, KB-V1 MDR tox inconclusive
O=C(C(=O)N1CCC(Cc2ccccc2)CC1)c1ccccc1	DT40 TDP1 CPT inconclusive, TDP1 cell noCPT 16µM, KB-V1 MDR tox inconclusive
O=C(Nc1ccc(Br)cc1)C1CCCN(S(=O)(=O)c2ccc(Br)s2)C1 (configuration not stated)	DT40 TDP1 CPT inconclusive, TDP1 cell noCPT inconclusive (no result: HT1080 IDH1KD tx, HT1080NT lethal)
COc1ccc(OC)c(-c2cc(C(=O)N3CCN(c4ncccn4)CC3)c3ccccc3n2)c1	DT40 TDP1 CPT 16µM, TDP1 cell noCPT 18µM, KB-V1 MDR tox inconclusive
